Experimental data from the supplement of paper PMC12350171.
Structures can show the parent of a compound that is named as a salt.

Columns and labels:
Conditions in all cases: 20 µM
[1] = tested on: Salmonella enterica typhimurium; experiment: growth AUC normalised to DMSO control (fraction of control); higher = less growth inhibition, active = hit call of the paper
Method in brief: (§1)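 Pathogens passaged twice anaerobically were inoculated at a starting OD578 of 0.01 into pre-reduced mGAM plates with drug at 20 μM and 1% DMSO, sealed with breathable membranes. Haemophilus parainfluenzae medium was supplemented with hemin and NAD. OD578 was read hourly for 24 h, with three biological replicates. Growth-curve AUC was computed by the trapezoidal rule up to the exponential-to-stationary transition and normalised to DMSO controls on the same plate.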

Shigella flexneri = experiment: as above
Method in brief: as §1

Vibrio cholerae = experiment: as above
Method in brief: as §1

[2] = tested on: Yersinia pseudotuberculosis; experiment: as above
Method in brief: as §1

P. vulgatus RND KO = experiment: growth AUC normalised to DMSO control (median) (fraction of control); higher = less growth inhibition, active = hit call of the paper
Method in brief: (§2)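 Area under the growth curve, calculated by the trapezoidal rule up to entry into stationary phase, was normalised to vehicle wells on the same plate. Strains had been passaged twice overnight without oxygen and then grown in mGAM in 96-well plates from OD578 0.01, each with an approved-drug library compound at 20 μM in 1% DMSO. OD578 was read hourly over 24 h in an anaerobic incubator, and the median of three biological replicates is given.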

P. vulgatus WT = experiment: as above
Method in brief: as §2

[3] = tested on: S. enterica typhimurium WT; experiment: as above
Method in brief: as §2

[4] = tested on: S. enterica typhimurium tolC KO; experiment: as above
Method in brief: as §2

Measured: growth AUC normalised to DMSO control
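Wherever growth AUC normalised to DMSO control (median) is given: active when median AUC fell below 0.1.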

CSc1ccc2c(c1)N(CCC1CCCCN1C)c1ccccc1S2 (stereo not given) [Thioridazine hydrochloride]
inactive: [1] 0.978 | Shigella flexneri 1 | Vibrio cholerae 0.957 | [2] 0.975 | P. vulgatus RND KO 0.88 | P. vulgatus WT 0.796 | [3] 0.99 | [4] 0.957

CC(=O)OC(C)C[N+](C)(C)C (stereo not given) [Methacholine chloride]
inactive: [1] 0.992 | Shigella flexneri 0.939 | Vibrio cholerae 0.99 | [2] 0.983 | P. vulgatus RND KO 0.991 | P. vulgatus WT 1 | [3] 0.991 | [4] 1

CCCCOC(=O)c1ccc(N)cc1 [Butamben]
inactive: [1] 0.994 | Shigella flexneri 0.995 | Vibrio cholerae 0.989 | [2] 0.937 | P. vulgatus RND KO 1.03 | P. vulgatus WT 1.03 | [3] 0.998 | [4] 1.01

OC(CCN1CCCC1)(c1ccccc1)C1CCCCC1 (stereo not given) [Procyclidine hydrochloride]
inactive: [1] 0.975 | Shigella flexneri 0.953 | Vibrio cholerae 0.937 | [2] 0.984 | P. vulgatus RND KO 0.96 | P. vulgatus WT 0.941 | [3] 1.01 | [4] 0.983

O=C(CCCN1CC=C(n2c(=O)[nH]c3ccccc32)CC1)c1ccc(F)cc1 [Droperidol]
inactive: [1] 0.989 | Shigella flexneri 0.985 | Vibrio cholerae 0.892 | [2] 0.98 | P. vulgatus RND KO 0.982 | P. vulgatus WT 0.976 | [3] 0.99 | [4] 0.936

COc1cccc(N(C)C(=S)Oc2ccc3c(c2)CCCC3)n1 [Liranaftate]
inactive: [1] 1.02 | Shigella flexneri 1.03 | Vibrio cholerae 1.01 | [2] 1.01 | P. vulgatus RND KO 1.03 | P. vulgatus WT 1.07 | [3] 0.996 | [4] 0.909

CN1C(C(=O)Nc2ccccn2)=C(O)c2ccccc2S1(=O)=O [Piroxicam]
inactive: [1] 0.973 | Shigella flexneri 0.995 | Vibrio cholerae 0.892 | [2] 1.01 | P. vulgatus RND KO 1.01 | P. vulgatus WT 1.04 | [3] 1.01 | [4] 0.977

Oc1c(Cl)cc(Cl)c2cccnc12 [Chloroxine]
active: [1] 0.922 | Shigella flexneri 0.884 | Vibrio cholerae 0.0387 | [2] 0.652 | P. vulgatus WT 0.0729
inactive: P. vulgatus RND KO 0.32 | [3] 0.969 | [4] 0.568

CC[C@@H]1C(=O)OC[C@@H]1Cc1cncn1C [Pilocarpine nitrate]
inactive: [1] 0.995 | Shigella flexneri 1 | Vibrio cholerae 0.998 | [2] 1.04 | P. vulgatus RND KO 0.982 | P. vulgatus WT 0.998 | [3] 1 | [4] 1

O=C(c1ccc(F)cc1)C1CCN(CCn2c(=O)[nH]c3ccccc3c2=O)CC1 [Ketanserin tartrate hydrate]
inactive: [1] 1.01 | Shigella flexneri 1.03 | Vibrio cholerae 0.894 | [2] 1 | P. vulgatus RND KO 1.03 | P. vulgatus WT 1.05 | [3] 1.02 | [4] 0.997

CCC1NC(=O)c2cc(S(N)(=O)=O)c(Cl)cc2N1 (stereo not given) [Quinethazone]
inactive: [1] 1.01 | Shigella flexneri 1.03 | Vibrio cholerae 1.05 | [2] 1.01 | P. vulgatus RND KO 1.06 | P. vulgatus WT 1.12 | [3] 1.01 | [4] 1.01

NS(=O)(=O)c1cc2c(cc1Cl)N=C(CSCc1ccccc1)NS2(=O)=O [Benzthiazide]
inactive: [1] 0.998 | Shigella flexneri 0.958 | Vibrio cholerae 0.947 | [2] 1.01 | P. vulgatus RND KO 0.99 | P. vulgatus WT 0.992 | [3] 1.01 | [4] 0.996

Nc1c2c(nc3ccccc13)CCCC2 [Tacrine hydrochloride]
inactive: [1] 0.995 | Shigella flexneri 1.03 | Vibrio cholerae 1.02 | [2] 0.98 | P. vulgatus RND KO 0.999 | P. vulgatus WT 1.06 | [3] 0.986 | [4] 0.992

CNC(=C[N+](=O)[O-])NCCSCc1ccc(CN(C)C)o1 [Ranitidine hydrochloride]
inactive: [1] 1 | Shigella flexneri 1 | Vibrio cholerae 1.01 | [2] 1.01 | P. vulgatus RND KO 1.01 | P. vulgatus WT 0.985 | [3] 1.02 | [4] 1.01

O=C1CN(/N=C/c2ccc([N+](=O)[O-])o2)C(=O)N1 [Nitrofurantoin]
active: Shigella flexneri 0.843
inactive: [1] 0.974 | Vibrio cholerae 0.964 | [2] 0.999 | P. vulgatus RND KO 0.253 | P. vulgatus WT 0.556 | [3] 0.836 | [4] 0.858

O=C(O)Cc1cc(I)c(Oc2ccc(O)c(I)c2)c(I)c1 [Tiratricol]
inactive: [1] 0.971 | Shigella flexneri 0.949 | Vibrio cholerae 0.919 | [2] 0.984 | P. vulgatus RND KO 0.817 | P. vulgatus WT 0.824 | [3] 1.01 | [4] 0.993

C=CC(N)CCC(=O)O (stereo not given) [Vigabatrin hydrochloride]
inactive: [1] 1.02 | Shigella flexneri 1.02 | Vibrio cholerae 1.01 | [2] 0.997 | P. vulgatus RND KO 1.01 | P. vulgatus WT 1.06 | [3] 1.03 | [4] 0.992

Cc1cccc(CN2CCN(C(c3ccccc3)c3ccc(Cl)cc3)CC2)c1 (stereo not given) [Meclozine dihydrochloride]
inactive: [1] 0.989 | Shigella flexneri 0.961 | Vibrio cholerae 0.885 | [2] 0.987 | P. vulgatus RND KO 1 | P. vulgatus WT 0.992 | [3] 1 | [4] 1

N=C(N)NC(=O)Cc1c(Cl)cccc1Cl [Guanfacine hydrochloride]
inactive: [1] 0.983 | Shigella flexneri 0.971 | Vibrio cholerae 1.02 | [2] 0.988 | P. vulgatus RND KO 1.02 | P. vulgatus WT 1.04 | [3] 0.989 | [4] 0.966

O=C(O)Cc1sc(-c2ccccc2)nc1-c1ccc(Cl)cc1 [Fentiazac]
inactive: [1] 0.993 | Shigella flexneri 1.03 | Vibrio cholerae 1 | [2] 1.02 | P. vulgatus RND KO 0.896 | P. vulgatus WT 0.947 | [3] 1 | [4] 0.98

CNCC(O)c1ccc(OC(=O)C(C)(C)C)c(OC(=O)C(C)(C)C)c1 (stereo not given) [Dipivefrin hydrochloride]
inactive: [1] 1.01 | Shigella flexneri 1.04 | Vibrio cholerae 1.05 | [2] 1.01 | P. vulgatus RND KO 1.02 | P. vulgatus WT 1.03 | [3] 1.02 | [4] 0.953

C#C[C@]1(O)CC[C@H]2[C@@H]3CCc4cc(O)ccc4[C@H]3CC[C@@]21C [Ethinylestradiol]
inactive: [1] 0.985 | Shigella flexneri 1.02 | Vibrio cholerae 0.996 | [2] 1.03 | P. vulgatus RND KO 0.913 | P. vulgatus WT 0.913 | [3] 0.998 | [4] 0.985

CCCCNc1ccc(C(=O)OCCN(C)C)cc1 [Tetracaine hydrochloride]
inactive: [1] 1.01 | Shigella flexneri 1.01 | Vibrio cholerae 1.01 | [2] 1 | P. vulgatus RND KO 1.04 | P. vulgatus WT 1.07 | [3] 0.999 | [4] 0.993

Cc1[nH]c(=O)c(C#N)cc1-c1ccncc1 [Milrinone]
inactive: [1] 0.949 | Shigella flexneri 0.999 | Vibrio cholerae 0.968 | [2] 0.989 | P. vulgatus RND KO 0.988 | P. vulgatus WT 0.995 | [3] 0.987 | [4] 0.936

CCCCC[C@H](O)/C=C/[C@H]1[C@H](O)CC(=O)[C@@H]1CCCCCCC(=O)O [Alprostadil]
inactive: [1] 0.992 | Shigella flexneri 0.989 | Vibrio cholerae 0.99 | [2] 0.999 | P. vulgatus RND KO 0.994 | P. vulgatus WT 1.01 | [3] 1 | [4] 1.01

CCc1ccc(CCOc2ccc(CC3SC(=O)NC3=O)cc2)nc1 (stereo not given) [Pioglitazone]
inactive: [1] 0.967 | Shigella flexneri 0.958 | Vibrio cholerae 0.911 | [2] 0.922 | P. vulgatus RND KO 0.994 | P. vulgatus WT 0.992 | [3] 0.996 | [4] 0.993

Cc1cn[nH]c1 [Fomepizole]
inactive: [1] 0.996 | Shigella flexneri 0.992 | Vibrio cholerae 0.977 | [2] 0.996 | P. vulgatus RND KO 0.978 | P. vulgatus WT 0.985 | [3] 0.993 | [4] 0.997

CO[C@@]1(NC(=O)Cc2cccs2)C(=O)N2C(C(=O)O)=C(COC(N)=O)CS[C@@H]21 [Cefoxitin sodium salt]
active: [1] 0.00626 | Shigella flexneri 0.0351 | Vibrio cholerae 0.307 | [2] 0.0451 | P. vulgatus RND KO 0.018 | P. vulgatus WT 0.0178 | [3] 0.00954 | [4] 0.0113

NCc1ccc(S(N)(=O)=O)cc1 [Mafenide hydrochloride]
inactive: [1] 1 | Shigella flexneri 0.998 | Vibrio cholerae 1.03 | [2] 0.969 | P. vulgatus RND KO 0.963 | P. vulgatus WT 0.815 | [3] 1.01 | [4] 1

CN1CCC(=C2c3ccccc3CCc3sccc32)CC1 [Pizotifen malate]
inactive: [1] 0.992 | Shigella flexneri 0.976 | [2] 0.998 | P. vulgatus RND KO 0.965 | P. vulgatus WT 0.973 | [3] 0.994 | [4] 0.963
active: Vibrio cholerae 0.873
